In the library only some 4.2% were active in any assay of this set; here they are far more common.
TCR act: activates T cell receptor signaling | primary human leukocytes, anti-CD3, IL-2 HTRF, 48 h | Potency, µM (highest dose often 9.22 µM), actives largely listed as activators | 330,000 tested, under 10 active
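Activity was scored as IL-2 release from primary human leukocytes given only a TCR signal (a-CD3 beads) plus compound for 48 hr. Detection used a two-antibody HTRF format read at 665nm.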
Sfp inh: blocks B. subtilis Sfp PPTase activity. Q9F4F7. Biochemical Sfp PPTase activity, qHTS. Potency, µM, hits mostly inhibitors. actives 3.5% (n = 310,000);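 further: the enzyme is Sfp with the accession as filed and its product quenches rhodamine fluorescence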
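Fluorescence-quenching assay: 15 nM Sfp-PPTase preincubated 15 min at room temperature with compound, then 5 uM rhodamine-CoA and 12.5 uM BHQ-2-labelled YbbR peptide added. Fluorescence (ex 525/em 598 nm) read at start and after 30 min; difference gives rate.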
uPA generation: inhibitors of cell surface uPA generation; actives 0.31% (n = 330,000); Potency, µM (doses to about 38.3 µM), usual class: inhibitors; cell surface uPA generation assay, qHTS; active means well fitted inhibition curve with a large enough effect; inconclusive means small, poorly fitted or top-dose-only effect; inactive means no such curve, though single readings can be large or run the other way; tested in mouse RAW 264.7 cells; further: nearly all actives have a fitted effect of over 55% in size
ClpP mod: qHTS Assay for Activators of ClpP. Potency, µM (titrated, usually from 57.5 µM). ATP-dependent Clp protease proteolytic subunit (Bacillus subtilis (strain 168)), P80244. actives 1.9% (n = 340,000). purified B. subtilis ClpP, FRET peptide cleavage, 20 min; active means well fitted falling curve with a large enough effect; inconclusive means small, poorly fitted or top-dose-only effect; inactive means no such curve, though single readings can be large or run the other way; further: the source files actives as falling curves though it sought activators and does not explain the sign; nearly all actives have a fitted effect of over 65% in size
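FRET quenching reversal measured ClpP activation: 10 microg/mL B. subtilis ClpP at pH 8 with the FRET-FV decapeptide, read at 430 nm after 320 nm excitation. The 20-min minus 0-min signal was scaled between DMSO/no-enzyme wells and ADEP (5.8 microM final).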
A number is an active result; 0 = inactive; ? = inconclusive; - = not tested or not shown. Unless noted, the call rests on the fitted dose curve; in most records, active means well fitted curve in the direction sought with a large enough effect; inconclusive means small, poorly fitted or top-dose-only effect, or another doubt; inactive means no such curve, though single readings can be large; an effect the other way counts as inactive or inconclusive.

SMILES | TCR act | Sfp inh | uPA generation | ClpP mod
c1csc(C2C3=C(Nc4ncnn42)c2ccccc2OC3)c1 (stereo not given) | 0 | 50µM | 0 | ?
COc1ccc(S(=O)(=O)c2nnn(-c3cc(Cl)c(OC)cc3OC)c2C)cc1 | - | - | - | 0
NC(=O)c1c(NC(=O)c2noc3c2CCCC3)sc2c1CCCC2 | - | - | - | 0
CCc1ccc(C(=O)c2cn(CC(=O)Nc3cccc(OC)c3)c3cc4c(cc3c2=O)OCO4)cc1 | - | - | - | 0
O=C(O)C1Nc2c(O)cc(Cl)c([N+](=O)[O-])c2C2C=CCC12 (stereo not given) | 0 | 56µM | 0 | 0
Cc1nnc(SCC(=O)NCc2ccco2)[nH]c1=O | 0 | 56µM | 0 | 0
S=c1nc(-c2cc(Cl)ccc2Cl)[nH][nH]1 | 0 | 50µM | 0 | -
CCN(CC)S(=O)(=O)c1ccc(C(=O)OCC(=O)Nc2ccc(-c3nc4ccc(C)cc4s3)cc2)cc1 | 0 | 0 | 0 | ?
Cc1ccc2c(=O)cc(C(=O)Nc3c(C(=O)Nc4cccc(Cl)c4)oc4ccccc34)oc2c1 | - | - | - | 0
COc1ccc(/C=C2\CCc3ccccc3C2=O)cc1Cn1nc(C)cc1C | 0 | 20µM | 0 | 0
Cc1cccc(C)c1NC(=O)Cn1nnc(C(=O)Nc2c(C)cccc2C)c1N | - | - | - | 0
CS(=O)(=O)N1N=C(c2ccco2)CC1c1ccc(Cl)cc1Cl (stereo not given) | 0 | 40µM | 0 | 0
Cc1cc(OCc2nn[nH]n2)c2c(C)c(Cc3ccccc3)c(=O)oc2c1 | 0 | 0 | 0 | 31.6µM
c1ccc2oc(-c3ccc(Nc4nc(N5CCCCC5)nc(N5CCOCC5)n4)cc3)nc2c1 | - | 0 | - | -
Cc1cc(C)c(NC(=O)CSc2nc(=O)n(Cc3ccncc3)c3c2CCC3)c(C)c1 | - | - | - | 0
CCOC(=O)c1ccc(COC(=O)CCc2nc3ccccc3[nH]c2=O)o1 | 0 | 0 | 0 | 31.6µM
NC(=S)NNc1ccc(Cl)c(Cl)c1 | 0 | 3.2µM | 0 | 0
c1ccc(-c2cc(-c3ccc(N4CCOCC4)cc3)nc3ccccc23)cc1 | 0 | 0 | 0 | 0
CCOc1cccc(-c2c(C(=O)N/N=C/c3ccoc3)nnn2-c2nonc2N)c1 | 0 | 0 | 0 | 0
CCOC(=O)c1cc2c(n(-c3ccccc3)c1=O)CC(C)(C)CC2=O | - | 0 | - | 12.6µM
CC[C@H](C)[C@H]1O[C@]2(CC[C@@H]1C)C[C@@H]1C[C@@H](CC=C(C)[C@@H](O[C@H]3C[C@H](OC)[C@@H](O[C@H]4C[C@H](OC)[C@@H](O)[C@H](C)O4)[C@H](C)O3)[C@@H](C)C=CC=C3CO[C@@H]4[C@H](O)C(C)=C[C@@H](C(=O)O1)[C@]34O)O2 | 0 | - | 2.51µM | 0
Cc1ccc(C(=O)NCCc2ccc(F)cc2)s1 | 0 | 0 | 0 | 0
COC(=O)c1ccc2c(=O)n(CCCCCC(=O)NCc3ccc(Cl)cc3)c(=O)[nH]c2c1 | - | - | - | 0
CCOCCCNC(=S)NCCCNc1nc2c(C)cc(C)cc2cc1C#N | 0 | ? | 0 | 0
CCCCN(CC)CCNc1ncnc2onc(-c3ccc(Cl)cc3)c12 | - | - | - | 0
SMILES | TCR act | Sfp inh | uPA generation | ClpP mod
C=CCOc1ccc(/C=C2/C(=O)ON=C2C)cc1OC | 0 | 45µM | 0 | -
COc1ccc(CCNc2nc(-c3ccc(F)cc3)c(CC(=O)O)s2)cc1OC | 0 | 35.5µM | 0 | -
S=c1nc(-c2cccc(Cl)c2)[nH][nH]1 | 0 | ? | 0 | -
Cc1ccc2c(=O)c(C(=O)c3ccc(F)cc3)cn(CC(=O)NCc3ccccc3Cl)c2n1 | - | - | - | 0
CCOC(=O)c1c(NC(=O)c2ccoc2C)sc(C(=O)N(C)C)c1C | 0 | 0 | 0 | 0
CCC(CO)Oc1cc(NCc2ccc(Cl)cc2Cl)c2ncn(C(C)C)c2c1 (stereo not given) | 0 | - | 8.91µM | 0
CC1CCCC(C)N1Cc1cn2ccccc2n1 (stereo not given) | 0 | 0 | 0 | 17.8µM
CC(=NCc1ccco1)c1c(C)[nH]n(-c2nc3ccccc3s2)c1=O | 0 | 0 | ? | 0
Cc1ccc(CC(=O)N2CCN(c3ccccn3)CC2)cc1 | 0 | 0 | 0 | 22.4µM
O=C(CN1C=NS(=O)(=O)c2ccccc21)Nc1ccccc1F | - | - | - | 0
CSc1ccc(CCNC(=O)Cn2nc(C)n3c(cc4sccc43)c2=O)cc1 | - | - | - | 0
Cc1ccc(NC(=S)N2CCOCC2)cc1 | 0 | 0 | 0 | 0
COc1ccccc1C(=O)NCC(=O)NNc1ncnc(N)c1[N+](=O)[O-] | - | 7.1µM | - | -
COc1ccc(N/C=C2\CCc3ccccc3C2=O)cc1 | 0 | 56µM | 1.3µM | 0
Cc1ccc(S(=O)(=O)n2nc(-c3ccco3)nc2N)cc1 | 0 | 89.1µM | 0 | -
CCn1c(SCC(=O)Nc2ccc(NC(=O)c3ccco3)c(OC)c2)nc2ccccc2c1=O | - | 0 | 0 | 28.2µM
CCOC(=O)NN1C(=O)c2ccccc2NC1c1ccc(N(C)C)cc1 (stereo not given) | 0 | 0 | 0 | 0
CCCCNC(=O)c1sc(=S)n(-c2ccccc2OC)c1N | 0 | 45µM | 0 | 0
CCCCCCN1C[C@H](O)[C@@H](n2cc(C3CC3)nn2)C[C@@H]1c1ccccc1 | - | - | - | 0
Oc1ccccc1-c1cc(-c2ccco2)[nH]n1 | 0 | 0 | - | 0
C[C@H]1CN([C@@H](C)CO)C(=O)CCCn2nncc2CO[C@@H]1CN(C)S(=O)(=O)c1ccc(-c2ccccc2)cc1 | - | - | - | 0
CSc1nc(SCCO)c2sc3nc(-c4ccco4)c4c(c3c2n1)CC(C)(C)OC4 | 0 | 20µM | 0 | 0
O=S(=O)(c1ccc2ccccc2c1)N1CCN(c2nc(-c3ccccc3)nc3ccccc23)CC1 | - | - | - | 0
CCSc1nnc(-c2cccs2)o1 | 0 | 0 | 0 | 28.2µM
COc1ccc(CN2CCN(C(=O)c3cccc4ccccc34)CC2)cc1OC | 0 | ? | 0 | 0
SMILES | TCR act | Sfp inh | uPA generation | ClpP mod
Cc1cc2cc(CNC(=O)c3ccco3)ccc2n1C | 0 | 79µM | 0 | 0
CCOc1ccccc1N(C)C(=O)NCc1noc2ccccc12 | - | - | - | 0
CCC(O)c1cc2c(cc1NC(=O)c1ccccc1F)OCCO2 (stereo not given) | - | - | - | 0
O=C(Nc1ccc(Cl)cc1)C1CCN(c2nc3ccccc3n3cccc23)CC1 | - | - | - | 28µM
COc1ccc(C)cc1NC(=O)c1c2c(nc3ccccc13)C(=O)N(C1CCCCC1)C2 | - | - | - | 0
CCOc1ccc(NC(=O)CC2C(=O)N(c3ccccc3)C(=O)N2C2CCCCC2)cc1 (stereo not given) | - | - | - | 0
CC(C)C(=O)Nc1nc(-c2ccc(S(=O)(=O)N3CCOCC3)cc2)cs1 | 0 | 0 | 0 | 32µM
O=C(CSc1ncn[nH]1)c1cccc([N+](=O)[O-])c1 | 0 | 50µM | 0 | -
Cc1cc(N2CCOCC2)nc2ccc(NC(=O)CCC(=O)N3CCC(C)CC3)cc12 | 0 | 0 | 0 | 28µM
S=C(Nc1ccc2nc(-c3ccccn3)c(-c3ccccn3)nc2c1)N1CCCCCC1 | 0 | 40µM | 0 | -
COc1ccc(OC)c(-n2c(C)ccc2-c2ccc(S(C)(=O)=O)cc2)c1 | 0 | 0 | 0 | 28µM
CCN(CC)C(=O)c1c(NC(=O)c2ccccc2)sc(C)c1C | 0 | 0 | 0 | 0
O=C(CN1CCOCC1)Nc1c2c(nc3ccccc13)N(Cc1ccccc1)CC2 | 0 | 0 | 0 | 22.4µM
Cc1cc(N2CCC(C)CC2)nc2ccc(NC(=O)CCC(=O)N3CCN(c4ccccc4F)CC3)cc12 | - | - | - | 0
COc1cc(C(=O)NC(=S)Nc2ccc3[nH]c(=O)[nH]c3c2)cc(OC)c1OC | 0 | 0 | 0 | -
